Values joined by “and” are separate entries in the source; they are usually repeats but may differ in a detail not shown here. Identical values can stand only once. Records with an inconclusive call do not appear. Entries that show only a call come without a potency. Active and inactive are the calls of the source. Unless noted, calls come from the whole dose curve.
Biological target: Estrogen receptor (Homo sapiens) (UniProt P03372)
Assay: qHTS assay for small molecule antagonists of estrogen receptor alpha signaling (AID 588513; active = well fitted curve in the direction sought with a large enough effect in the signal ratio, with a control signal flat, not every such curve was filed as active; the % refers to the signal ratio)
Conditions: ER-alpha-UAS-bla HEK293, beta-lactamase ratio, antagonist mode; series mostly up to 76.9 µM
Method in brief: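 Antagonist-mode qHTS in ER-alpha-UAS-bla HEK 293 cells: compound titration, 0.5nM estradiol for 18 h, CCF4 fluorescence, Hill-derived IC50.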

Estrogen receptor (Homo sapiens), sequence (P03372 whole entry, looked up): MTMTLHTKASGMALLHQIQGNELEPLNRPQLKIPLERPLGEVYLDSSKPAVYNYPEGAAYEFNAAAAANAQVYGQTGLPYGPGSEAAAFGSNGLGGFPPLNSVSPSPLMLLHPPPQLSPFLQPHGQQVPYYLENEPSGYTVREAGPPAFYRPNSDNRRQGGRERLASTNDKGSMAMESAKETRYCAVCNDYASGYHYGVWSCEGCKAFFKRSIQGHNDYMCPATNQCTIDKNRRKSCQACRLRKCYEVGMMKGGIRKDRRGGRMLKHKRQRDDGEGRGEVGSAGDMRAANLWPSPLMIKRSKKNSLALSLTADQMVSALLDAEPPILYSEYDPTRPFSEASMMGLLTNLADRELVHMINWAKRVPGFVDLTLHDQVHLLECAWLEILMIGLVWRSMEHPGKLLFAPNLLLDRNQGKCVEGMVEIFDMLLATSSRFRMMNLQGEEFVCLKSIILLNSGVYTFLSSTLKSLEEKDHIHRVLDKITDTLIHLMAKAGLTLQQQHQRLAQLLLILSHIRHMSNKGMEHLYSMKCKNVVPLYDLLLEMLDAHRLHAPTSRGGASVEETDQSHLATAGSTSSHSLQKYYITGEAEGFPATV

Row | SMILES | outcome
1 | Nc1cnn([C@@H]2O[C@H](CO)[C@@H](O)[C@H]2O)c(=O)n1 | inactive
2 | CC(C)OCC1CO1 (centres undefined) | inactive
3 | C/C(Cl)=C/CCl | inactive
4 | CCCCNCC | inactive
5 | O=c1[nH]ncc2ccccc12 | inactive
6 | c1ccc(COCc2ccccc2)cc1 | inactive
7 | O=[N+]([O-])c1cccc(I)c1 | inactive
8 | Nc1ccc2c(c1)C(=O)c1ccccc1C2=O | inactive
9 | c1ccc2c(c1)ccc1ccccc12 | inactive
10 | Nc1ccc(N=Nc2ccccc2)c(N)c1 | inactive
11 | Cc1ccc(C(=O)O)cc1[N+](=O)[O-] | inactive
12 | COc1ccc([N+](=O)[O-])cc1N | inactive
13 | Oc1ccc2c(c1)OCO2 | inactive
14 | c1ccncc1 | inactive
15 | O=C(OCc1ccccc1)c1ccccc1O | inactive
16 | C/C=C/C=C/C=O | inactive
17 | CCN(CC)c1ccc2c(C)cc(=O)oc2c1 | inactive
18 | c1c[nH]cn1 | inactive
19 | CC(=O)OC(C(=O)c1ccccc1)c1ccccc1 (centres undefined) | inactive
20 | CCCCCCN | inactive
21 | CC(=O)Nc1cccc(C)c1 | inactive
22 | CCC(Cl)CC(Cl)C(Cl)C(Cl)C(Cl)C(C)Cl (centres undefined) | inactive
23 | COc1ccc(C)cc1N | inactive
24 | CCc1ccc(C(c2ccc(CC)cc2)C(Cl)Cl)cc1 | inactive
25 | O=[N+]([O-])c1ccccc1Nc1ccccc1 | inactive
26 | COc1ccc(C(=O)Nc2ccccc2)cc1[N+](=O)[O-] | inactive

Biological target: Estrogen receptor (Homo sapiens) (UniProt P03372)
Assay: qHTS assay for small molecule agonists of estrogen receptor alpha signaling (AID 588514); note: nearly all actives have a fitted effect of over 70% in size
Conditions: ER-alpha-UAS-bla HEK293, beta-lactamase ratio, 18 h; series mostly up to 76.8 µM
Method in brief: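 Read-out: CCF4 fluorescence from a beta-lactamase reporter in ER-alpha-UAS-bla HEK 293 cells after 18 hrs of compound exposure at 37 C. Normalized to 20 nM 17-beta-estradiol (100%) and DMSO (0%).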

Row | SMILES | Potency
27 | Nc1cnn([C@@H]2O[C@H](CO)[C@@H](O)[C@H]2O)c(=O)n1 | inactive
28 | CC(C)OCC1CO1 (centres undefined) | inactive
29 | C/C(Cl)=C/CCl | inactive
30 | CCCCNCC | inactive
31 | O=c1[nH]ncc2ccccc12 | inactive
32 | c1ccc(COCc2ccccc2)cc1 | inactive
33 | O=[N+]([O-])c1cccc(I)c1 | inactive
34 | c1ccc2c(c1)ccc1ccccc12 | inactive
35 | Nc1ccc(N=Nc2ccccc2)c(N)c1 | inactive
36 | Cc1ccc(C(=O)O)cc1[N+](=O)[O-] | inactive
37 | COc1ccc([N+](=O)[O-])cc1N | inactive
38 | Oc1ccc2c(c1)OCO2 | inactive
39 | c1ccncc1 | inactive
40 | O=C(OCc1ccccc1)c1ccccc1O | inactive
41 | C/C=C/C=C/C=O | inactive
42 | c1c[nH]cn1 | inactive
43 | CC(=O)OC(C(=O)c1ccccc1)c1ccccc1 (centres undefined) | inactive
44 | CCCCCCN | inactive
45 | CC(=O)Nc1cccc(C)c1 | inactive
46 | CCC(Cl)CC(Cl)C(Cl)C(Cl)C(Cl)C(C)Cl (centres undefined) | inactive
47 | COc1ccc(C)cc1N | inactive
48 | CCc1ccc(C(c2ccc(CC)cc2)C(Cl)Cl)cc1 | inactive
49 | O=[N+]([O-])c1ccccc1Nc1ccccc1 | inactive

Biological target: Androgen receptor (Homo sapiens) (UniProt P10275)
Sequence (P10275 whole entry, looked up): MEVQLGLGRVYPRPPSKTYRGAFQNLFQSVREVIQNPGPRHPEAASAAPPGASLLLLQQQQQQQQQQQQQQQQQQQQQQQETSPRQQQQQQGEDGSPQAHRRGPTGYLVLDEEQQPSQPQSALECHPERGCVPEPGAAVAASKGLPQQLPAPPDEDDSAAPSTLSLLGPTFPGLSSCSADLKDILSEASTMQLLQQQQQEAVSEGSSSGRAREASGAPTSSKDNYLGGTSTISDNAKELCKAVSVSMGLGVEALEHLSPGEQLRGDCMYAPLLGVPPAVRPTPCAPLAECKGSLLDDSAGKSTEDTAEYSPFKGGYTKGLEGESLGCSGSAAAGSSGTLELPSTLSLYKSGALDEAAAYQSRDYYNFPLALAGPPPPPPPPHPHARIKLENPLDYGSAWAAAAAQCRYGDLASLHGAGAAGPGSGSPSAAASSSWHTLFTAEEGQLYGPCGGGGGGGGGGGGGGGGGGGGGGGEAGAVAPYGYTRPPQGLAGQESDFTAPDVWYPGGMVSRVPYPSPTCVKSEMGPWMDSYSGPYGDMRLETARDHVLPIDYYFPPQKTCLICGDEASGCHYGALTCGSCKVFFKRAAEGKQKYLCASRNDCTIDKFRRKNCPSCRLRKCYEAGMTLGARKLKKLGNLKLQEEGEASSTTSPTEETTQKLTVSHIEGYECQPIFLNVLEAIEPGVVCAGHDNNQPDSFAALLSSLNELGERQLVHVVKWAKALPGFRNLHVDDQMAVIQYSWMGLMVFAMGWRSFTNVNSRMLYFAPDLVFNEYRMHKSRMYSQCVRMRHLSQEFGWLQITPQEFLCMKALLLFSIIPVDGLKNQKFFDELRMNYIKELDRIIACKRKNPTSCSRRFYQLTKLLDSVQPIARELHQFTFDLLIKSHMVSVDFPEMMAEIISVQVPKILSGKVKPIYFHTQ
Assay: qHTS assay for small molecule agonists of androgen receptor signaling (AID 588515; active = well fitted curve in the direction sought with a large enough effect in the signal ratio, with a control signal flat; the % refers to the signal ratio)
Conditions: AR-UAS-bla HEK293, beta-lactamase ratio, agonist 16 h; hits give high values
Method in brief: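 Stimulation of an AR-responsive β-lactamase reporter in GripTite HEK293 cells was measured after 16 h compound exposure at 37 °C, via CCF4 fluorescence after 2 h RT. EC50 from Hill fits, normalized to R1881 at 30 nM.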

Row | SMILES | activation
50 | C/C(Cl)=C/CCl | 10.2% (inactive)
51 | c1ccc2c(c1)ccc1ccccc12 | -2.75% (inactive) and -0.0415% (inactive)
52 | Cc1ccc(C(=O)O)cc1[N+](=O)[O-] | 6.4% (inactive)
53 | c1ccc(SCCSc2ccccc2)cc1 | 12.3% (inactive)
54 | O=C(O)/C=C/c1ccc(/C=C/C(=O)O)cc1 | -7.2% (inactive)
55 | CC(=O)OC(C(=O)c1ccccc1)c1ccccc1 (centres undefined) | -5.55% (inactive)
56 | CCC(Cl)CC(Cl)C(Cl)C(Cl)C(Cl)C(C)Cl (centres undefined) | -4.22% (inactive)
57 | COc1ccc(C)cc1N | 1.38% (inactive)
58 | CCc1ccc(C(c2ccc(CC)cc2)C(Cl)Cl)cc1 | -10.8% (inactive)

Biological target: Androgen receptor (Homo sapiens) (UniProt P10275)
Assay: qHTS assay for small molecule antagonists of androgen receptor signaling (AID 588516; active = well fitted curve in the direction sought with a large enough effect in the signal ratio, with a control signal flat, not every such curve was filed as active; the % refers to the signal ratio)
Conditions: AR-UAS-bla HEK293, beta-lactamase ratio, antagonist mode, 16 h; series mostly up to 76.8 µM
Source text: NIH Chemical Genomics Center [NCGC] U.S. Environmental Protection Agency [EPA] National Institutes of Environmental Health Sciences [NIEHS] National Toxicology Program [NTP] NCGC Assay Overview Androgen receptor (AR), located at chromosome Xq11-12, is an important member of nuclear hormone receptors. AR signaling plays a critical role in AR-dependent prostate cancer and other androgen related diseases. Considerable attention has been given in the past decades to the possibility of some of environmental chemicals which may contribute the endocrine disruption. Therefore, it is important to understand the effect of environmental chemicals in AR signaling pathway.
NCGC Assay Protocol Summary Using a beta-lactamase reporter-gene under control of the AR response element, a cell-based assay [GeneBLAzer AR-UAS-bla-GripTite assay developed by Invitrogen] was used to measure AR ligands signaling. AR-UAS-bla-GripTite HEK 293 cells were used with assay medium containing 10% dialyzed FBS, 0.1 mM NEAA and 1 mM sodium pyruvate. The assay was performed in clear bottom black Greiner 1536-well plates. Library compounds were measured for their ability to inhibit the reporter gene activity. Compounds were screened in a titration series in 1536-well format. The fluorescence intensity (405 nm excitation, 460/530 nm emission) was measured using an EnVision plate reader. Data was normalized relative to R1881 (10nM, 100%), and DMSO only wells (basal, 0%). Concentration-response titration points for each compound were fitted to the Hill equation yielding concentrations of half-maximal inhibition (IC50) and maximal response (efficacy) values. qHTS protocol for AR beta-lactamase assay in antagonist mode [Step] [Parameter] [Value] [Description] 1. Reagent; 5 uL; 2000 cells/well 2. Incubation; 37 C for 5 hrs 3. Compounds; 23 nL; 0.59 nM to 92 uM 4. Controls (Cyp Ac, AR antagonist); 23 nL, dose response, 1:3 dilutions with duplicates 5. Agonist (Stimulator); 1uL; R1881 at 10nM (final) concentration 6. Incubation; 37 C for 16 hrs 7. Detection reagent; 1 uL of CCF4-dye 8. Incubation; RT for 2 hrs 9. Detection; Fluorescence; Envision plate reader

Row | SMILES | outcome
59 | C/C(Cl)=C/CCl | inactive
60 | c1ccc2c(c1)ccc1ccccc12 | inactive
61 | Cc1ccc(C(=O)O)cc1[N+](=O)[O-] | inactive
62 | C/C=C/C=C/C=O | inactive

Biological target: Bile acid receptor (Homo sapiens) (UniProt Q96RI1)
Sequence (Q96RI1 whole entry, looked up): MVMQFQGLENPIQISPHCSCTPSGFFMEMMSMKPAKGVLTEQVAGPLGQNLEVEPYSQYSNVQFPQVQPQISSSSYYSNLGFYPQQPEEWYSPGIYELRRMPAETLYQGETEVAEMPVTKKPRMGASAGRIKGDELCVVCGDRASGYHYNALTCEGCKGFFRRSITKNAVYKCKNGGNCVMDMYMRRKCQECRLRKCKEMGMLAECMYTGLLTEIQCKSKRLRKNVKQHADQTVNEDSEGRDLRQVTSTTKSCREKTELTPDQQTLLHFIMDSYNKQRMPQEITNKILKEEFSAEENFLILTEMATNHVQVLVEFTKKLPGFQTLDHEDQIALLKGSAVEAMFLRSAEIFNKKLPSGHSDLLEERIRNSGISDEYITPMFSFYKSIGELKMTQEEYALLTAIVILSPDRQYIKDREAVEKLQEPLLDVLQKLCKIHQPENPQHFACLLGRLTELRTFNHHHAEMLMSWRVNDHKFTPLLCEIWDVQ
Assay: qHTS assay for small molecule antagonists of farnesoid X receptor signaling (AID 588526); note: potency is the fitted concentration of half-maximal effect
Conditions: HEK293T FXR-UAS-bla, beta-lactamase ratio, antagonist mode; series mostly up to 76.7 µM
Method in brief: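 Antagonist mode: titrated compounds tested against chenodeoxycholic acid stimulation (normalized to 50 uM CDCA and DMSO) in GeneBLAzer HEK293T cells for 16 h. Beta-lactamase read by CCF4 fluorescence; IC50 from Hill fits.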

Row | SMILES | Potency
63 | Nc1cnn([C@@H]2O[C@H](CO)[C@@H](O)[C@H]2O)c(=O)n1 | 25.1 µM (active)
64 | CCCCCCCCOc1ccc(C(=O)O)cc1 | inactive
65 | Oc1c(Cl)cc(Cl)c(Cl)c1Cl | inactive
66 | CC(C)OCC1CO1 (centres undefined) | inactive
67 | C/C(Cl)=C/CCl | inactive
68 | c1ccc(COCc2ccccc2)cc1 | inactive
69 | c1ccc2c(c1)ccc1ccccc12 | inactive
70 | COc1ccc([N+](=O)[O-])cc1N | inactive
71 | OCC(CO)(CBr)CBr | inactive
72 | CC(=O)OC1CC(C)OC(C)O1 (centres undefined) | inactive
73 | c1ccc(SCCSc2ccccc2)cc1 | inactive
74 | CCCCOC(=O)COc1ccc(Cl)cc1Cl | inactive
75 | CC(=O)OC(C(=O)c1ccccc1)c1ccccc1 (centres undefined) | inactive
76 | COc1ccc(C(=O)Nc2ccccc2)cc1[N+](=O)[O-] | inactive

Biological target: Glucocorticoid receptor (Homo sapiens) (UniProt P04150)
Sequence (P04150 whole entry, looked up): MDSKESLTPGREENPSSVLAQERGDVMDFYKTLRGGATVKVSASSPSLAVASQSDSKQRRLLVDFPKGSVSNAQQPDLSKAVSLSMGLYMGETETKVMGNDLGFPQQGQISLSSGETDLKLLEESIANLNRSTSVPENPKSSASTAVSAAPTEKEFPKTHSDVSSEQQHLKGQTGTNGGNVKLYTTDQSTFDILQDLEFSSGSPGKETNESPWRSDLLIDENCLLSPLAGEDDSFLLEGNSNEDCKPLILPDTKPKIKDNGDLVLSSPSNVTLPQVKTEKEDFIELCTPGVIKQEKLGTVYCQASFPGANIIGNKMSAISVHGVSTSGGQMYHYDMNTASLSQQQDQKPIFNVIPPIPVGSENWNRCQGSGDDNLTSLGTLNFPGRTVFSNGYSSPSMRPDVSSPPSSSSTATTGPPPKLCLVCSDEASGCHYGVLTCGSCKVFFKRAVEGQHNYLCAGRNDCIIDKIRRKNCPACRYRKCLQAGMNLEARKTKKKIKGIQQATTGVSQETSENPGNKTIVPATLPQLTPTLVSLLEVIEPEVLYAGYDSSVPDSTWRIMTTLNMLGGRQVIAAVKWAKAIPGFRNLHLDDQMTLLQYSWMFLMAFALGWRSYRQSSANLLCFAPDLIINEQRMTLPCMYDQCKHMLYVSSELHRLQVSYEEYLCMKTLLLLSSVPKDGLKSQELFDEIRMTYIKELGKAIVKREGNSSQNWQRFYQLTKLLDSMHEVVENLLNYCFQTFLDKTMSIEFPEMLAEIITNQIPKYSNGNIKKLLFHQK
Assay: qHTS assay for small molecule agonists of glucocorticoid receptor signaling (AID 588532; active = well fitted curve in the direction sought with a large enough effect in the signal ratio, with a control signal flat; the % refers to the signal ratio)
Conditions: HeLa MMTV-bla, beta-lactamase ratio, agonist, 18 h; hits give high values; percent of dexamethasone control, DMSO zero
Method in brief: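 HeLa GRE-bla reporter cells; 18 h compound exposure at 37 C; 2 h CCF4 loading at room temperature; fluorescence at 460 and 530 nm; EC50 by Hill equation.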

Row | SMILES | activation
77 | CCCCCCc1ccc(-c2ccc(C#N)cc2)cc1 | -6.81% (inactive)
78 | Nc1cnn([C@@H]2O[C@H](CO)[C@@H](O)[C@H]2O)c(=O)n1 | -5.2% (inactive)
79 | CCCCCCCCOc1ccc(C(=O)O)cc1 | -4.25% (inactive)
80 | Oc1c(Cl)cc(Cl)c(Cl)c1Cl | 5.94% (inactive)
81 | CC(C)OCC1CO1 (centres undefined) | -3.64% (inactive)
82 | CCCCNCC | -12.1% (inactive)
83 | O=c1[nH]ncc2ccccc12 | -0.672% (inactive)
84 | O=[N+]([O-])c1cccc(I)c1 | -12.6% (inactive)
85 | Nc1ccc2c(c1)C(=O)c1ccccc1C2=O | -3.44% (inactive) and 1.5% (inactive)
86 | c1ccc2c(c1)ccc1ccccc12 | 3.65% (inactive) and 10.6% (inactive)
87 | Nc1ccc(N=Nc2ccccc2)c(N)c1 | -4.54% (inactive)
88 | COc1ccc([N+](=O)[O-])cc1N | 2.11% (inactive) and 1.38% (inactive)
89 | OCC(CO)(CBr)CBr | -3.06% (inactive)
90 | Nc1cc(C(=O)O)c(O)c(S(=O)(=O)O)c1 | 1.03% (inactive)
91 | Oc1ccc2c(c1)OCO2 | -0.95% (inactive)
92 | CC(=O)OC1CC(C)OC(C)O1 (centres undefined) | 0.225% (inactive) and -13.7% (inactive)
93 | O=C(OCc1ccccc1)c1ccccc1O | -2.46% (inactive) and -9.77% (inactive)
94 | C/C=C/C=C/C=O | -0.282% (inactive)
95 | c1c[nH]cn1 | -7.19% (inactive)
96 | O=C(O)/C=C/c1ccc(/C=C/C(=O)O)cc1 | 12.3% (inactive)
97 | CC(=O)OC(C(=O)c1ccccc1)c1ccccc1 (centres undefined) | 8.92% (inactive)
98 | CC(=O)Nc1cccc(C)c1 | -1.44% (inactive)
99 | CCC(Cl)CC(Cl)C(Cl)C(Cl)C(Cl)C(C)Cl (centres undefined) | 4.73% (inactive)
100 | COc1ccc(C)cc1N | 9.32% (inactive)
101 | CCc1ccc(C(c2ccc(CC)cc2)C(Cl)Cl)cc1 | 1.14% (inactive)
102 | C[C@@H]1CC2(OC(O)[C@]3(C)O[C@H]23)O[C@H]2C[C@@]3(C)[C@@H]4CC[C@H]5C(C)(C)C(O[C@@H]6OC[C@@H](O)[C@H](O)[C@H]6O)CC[C@@]56C[C@@]46CC[C@]3(C)[C@@H]12 (some centres undefined) | 1.76% (inactive)
103 | C=CC1CO1 (centres undefined) | -10.4% (inactive)
104 | COc1ccc(C(=O)Nc2ccccc2)cc1[N+](=O)[O-] | -1.05% (inactive)

— PubChem BioAssay (NCATS)
